Measurements from PubChem BioAssay AID1159580 (chemical genetic matrix, 2015).
“And” between values parts separate entries of the source, which are not always exact repeats. Equal entries are not always repeated. Hit rate of the full screen: of about 5,500 compounds, about 2,000 (36%) were called active. Not shown: some 18% with an inconclusive outcome. No stated cut-off is given here; in the data, active means normalized growth mostly below about 0.91 (no sharp cut-off); inconclusive means no clear call, values can overlap the other calls; inactive means mostly above about 0.92. The list shows a part of the results.

Experiment: chemical genetic growth profiling, strain panel (AID 1159580);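 further: tested at 20 µM; growth read once vehicle control cultures reached saturation at 30 °C; 1 = growth at the plate median or of vehicle wells; lower values mean less growth of the strain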
Settings: growth OD

Measured: normalized growth

CCN(CC)CCCC(C)Nc1ccnc2cc(Cl)ccc12 (stereo not drawn)
inactive: S. cerevisiae deletion strains, locus YJR075W, strain HOC1, hits give low values 1.03 and 1.01 | S. cerevisiae deletion strains, locus YKL009W, strain mrt4, hits give low values 1.03 | S. cerevisiae deletion strains, locus YKL068W, hits give low values 1.01 | S. cerevisiae deletion strains, locus YKL085W, strain MDH1 (second series), hits give low values 0.998 | S. cerevisiae deletion strains, locus YKL085W, strain MDH1, hits give low values 0.998 | S. cerevisiae deletion strains, locus YKL160W, strain elf1, hits give low values 1.03 | S. cerevisiae deletion strains, locus YKR001C, strain vps1, hits give low values 1.01 | S. cerevisiae deletion strains, locus YKR026C, strain gcn3, hits give low values 1.03 | S. cerevisiae deletion strains, locus YKR091W, strain srl3, hits give low values 1.02 | S. cerevisiae deletion strains, locus YLL001W, strain dnm1, hits give low values 1.02 | S. cerevisiae deletion strains, locus YLL026W, hits give low values 1.01 | S. cerevisiae deletion strains, locus YLL041C, strain sdh2, hits give low values 1.02 | S. cerevisiae deletion strains, locus YLR027C, strain aat2, hits give low values 1.01 | S. cerevisiae deletion strains, locus YLR039C, strain RIC1, hits give low values 1.04 | S. cerevisiae deletion strains, locus YLR058C, strain SHM2, hits give low values 1.03 | S. cerevisiae deletion strains, locus YLR102C, strain apc9, hits give low values 1 | S. cerevisiae deletion strains, locus YLR113W, strain HOG1, hits give low values 0.947 | S. cerevisiae deletion strains, locus YLR221C, strain rsa3, hits give low values 1.03 | S. cerevisiae deletion strains, locus YLR258W, strain gsy2, hits give low values 1.01 | S. cerevisiae deletion strains, locus YLR262C, strain YPT6 (second series), hits give low values 1.01 | S. cerevisiae deletion strains, locus YLR262C, strain YPT6, hits give low values 1.01 | S. cerevisiae deletion strains, locus YLR268W, strain sec22, hits give low values 0.998 | S. cerevisiae deletion strains, locus YLR320W, strain mms22, hits give low values 1.01 | S. cerevisiae deletion strains, locus YLR330W, strain CHS5, hits give low values 1.02 | S. cerevisiae deletion strains, locus YLR342W, strain FKS1 (second series), hits give low values 1.03 | S. cerevisiae deletion strains, locus YLR342W, strain FKS1, hits give low values 1.03 | S. cerevisiae deletion strains, locus YLR357W, strain rsc2, hits give low values 1.05 | S. cerevisiae deletion strains, locus YLR370C, strain arc18, hits give low values 1.02 | S. cerevisiae deletion strains, locus YLR371W, strain rom2, hits give low values 1.02 | S. cerevisiae deletion strains, locus YLR384C, strain iki3, hits give low values 1.03 | S. cerevisiae deletion strains, locus YLR418C, strain cdc73, hits give low values 1.07 | S. cerevisiae deletion strains, locus YML016C, strain PPZ1, hits give low values 1.01 | S. cerevisiae deletion strains, locus YML032C, strain rad52, hits give low values 0.996 | S. cerevisiae deletion strains, locus YML120C, strain ndi1, hits give low values 1.01 | S. cerevisiae deletion strains, locus YML124C, strain tub3, hits give low values 1 | S. cerevisiae deletion strains, locus YMR058W, strain fet3, hits give low values 1 | S. cerevisiae deletion strains, locus YMR078C, strain ctf18, hits give low values 1.02 | S. cerevisiae deletion strains, locus YMR125W, strain sto1, hits give low values 1.03 | S. cerevisiae deletion strains, locus YMR129W, hits give low values 1.02 | S. cerevisiae deletion strains, locus YMR205C, strain PFK2, hits give low values 1.04 | S. cerevisiae deletion strains, locus YMR223W, strain ubp8, hits give low values 1.03 | S. cerevisiae deletion strains, locus YMR231W, strain pep5, hits give low values 1.02 | S. cerevisiae deletion strains, locus YMR307W, strain GAS1, hits give low values 1.04 | S. cerevisiae deletion strains, locus YNL067W, strain RPL9B, hits give low values 1.03 | S. cerevisiae deletion strains, locus YNL071W, strain lat1, hits give low values 1 | S. cerevisiae deletion strains, locus YNL128W, strain TEP1, hits give low values 1.04 | S. cerevisiae deletion strains, locus YNL153C, strain GIM3, hits give low values 1.04 | S. cerevisiae deletion strains, locus YNL175C, strain NOP13, hits give low values 1.01 | S. cerevisiae deletion strains, locus YNL183C, strain NPR1, hits give low values 0.918 | S. cerevisiae deletion strains, locus YNL197C, strain WHI3, hits give low values 0.99 | S. cerevisiae deletion strains, locus YNL209W, strain ssb2, hits give low values 1.01 | S. cerevisiae deletion strains, locus YNL224C, strain SQS1, hits give low values 1 | S. cerevisiae deletion strains, locus YNL233W, strain BNI4, hits give low values 1.03 | S. cerevisiae deletion strains, locus YNL248C, strain rpa49, hits give low values 1.04 | S. cerevisiae deletion strains, locus YNL250W, strain rad50, hits give low values 1.02 | S. cerevisiae deletion strains, locus YNL271C, strain bni1, hits give low values 1.01 | S. cerevisiae deletion strains, locus YNL298W, strain CLA4, hits give low values 1.01 | S. cerevisiae deletion strains, locus YNL307C, strain MCK1, hits give low values 1.02 | S. cerevisiae deletion strains, locus YNL322C, strain KRE1 (second series), hits give low values 1.05 | S. cerevisiae deletion strains, locus YNR049C, strain mso1, hits give low values 1.02 | S. cerevisiae deletion strains, locus YNR052C, strain pop2, hits give low values 1.01 | S. cerevisiae deletion strains, locus YOL006C, strain TOP1, hits give low values 1.14 | S. cerevisiae deletion strains, locus YOL012C, strain htz1 2.16 | S. cerevisiae deletion strains, locus YOL147C, strain pex11, hits give low values 1 | S. cerevisiae deletion strains, locus YOR001W, strain rrp6, hits give low values 1.03 | S. cerevisiae deletion strains, locus YOR061W, strain CKA2, hits give low values 1.01 | S. cerevisiae deletion strains, locus YOR069W, strain VPS5, hits give low values 1.01 | S. cerevisiae deletion strains, locus YOR070C, strain gyp1, hits give low values 1.02 | S. cerevisiae deletion strains, locus YOR080W, strain dia2, hits give low values 1.06 | S. cerevisiae deletion strains, locus YOR083W, strain WHI5 (second series), hits give low values 0.986 | S. cerevisiae deletion strains, locus YOR083W, strain WHI5, hits give low values 1.02 | S. cerevisiae deletion strains, locus YOR106W, strain vam3, hits give low values 1.03 | S. cerevisiae deletion strains, locus YOR136W, strain idh2, hits give low values 1.01 | S. cerevisiae deletion strains, locus YOR144C, strain elg1, hits give low values 0.993 | S. cerevisiae deletion strains, locus YOR184W, strain ser1, hits give low values 1.03 | S. cerevisiae deletion strains, locus YOR231W, strain MKK1, hits give low values 0.953 | S. cerevisiae deletion strains, locus YOR265W, strain rbl2, hits give low values 1.02 | S. cerevisiae deletion strains, locus YOR270C, strain vph1, hits give low values 1.01 | S. cerevisiae deletion strains, locus YOR290C, strain snf2, hits give low values 1.01 | S. cerevisiae deletion strains, locus YOR316C, strain cot1, hits give low values 1.01 | S. cerevisiae deletion strains, locus YPL051W, strain arl3, hits give low values 1.02 | S. cerevisiae deletion strains, locus YPL055C, strain LGE1, hits give low values 1.03 and 1.01 | S. cerevisiae deletion strains, locus YPL078C, strain atp4, hits give low values 1.02 | S. cerevisiae deletion strains, locus YPL106C, strain sse1, hits give low values 1.05 | S. cerevisiae deletion strains, locus YPL240C, strain hsp82, hits give low values 1.02 | S. cerevisiae deletion strains, locus YPL241C, strain CIN2, hits give low values 1.01 | S. cerevisiae deletion strains, locus YPL256C, strain CLN2, hits give low values 0.945 | S. cerevisiae deletion strains, locus YPR119W, strain clb2, hits give low values 1.01 | S. cerevisiae deletion strains, locus YPR141C, strain kar3, hits give low values 1.01 | S. cerevisiae deletion strains, locus YPR163C, strain tif3, hits give low values 0.999 | S. cerevisiae deletion strains, locus YPR167C, strain met16, hits give low values 1.01 | S. cerevisiae deletion strains, strain wtn01, hits give low values 1.03 | S. cerevisiae strains, strain wild type, hits give low values 1.01
